Laboratory results as given in PubChem BioAssay AID602357 (National Center for Advancing Translational Sciences (NCATS), 2012).
Inconclusive results are not listed. A number with no mark means an inactive call. Activity calls are given as the source filed them. The call rests on the fitted dose curve; in most records, active means well fitted inhibition curve with a large enough effect; inconclusive means small, poorly fitted or top-dose-only effect; inactive means no such curve, though single readings can be large or run the other way.

molecular target: Luciferin 4-monooxygenase (Photinus pyralis) (UniProt P08659); test: FLuc inhibitory activity for the follow-up compounds in a biochemical assay with Km concentrations of substrate; conditions: purified FLuc, Km substrates, luminescence; series mostly up to 57.5 µM; activity change, negative = inhibition: at the top concentration
Text: NCGC Assay Overview: Firefly (Photinus pyralis) luciferase is one of the most commonly used transcriptional reporters. It is considered one of the more dynamically responsive reporters - that is, responsive to changes in reporter transcription - as it requires no post-translational modifications and is enzymatically active directly after protein synthesis (Wood, 1998). With no endogenous expression in mammalian cells and without the requirement of external excitation, it offers very little background signal, thus generally providing excellent signal to background for most assays. Previous profiling work to determine the prevalence of compounds that affect FLuc enzymatic activity (PubChem AID 411) identified that ~3% of the MLSMR library (then at ~72K) inhibited FLuc. […] Of the compounds identified in this profile that inhibited FLuc, 151 compounds were selected for further analysis, in an effort to better understand their mode of inhibiting FLuc. The assay described here confirms the FLuc inhibitory activity of the 151 compounds.
NCGC Assay Protocol Summary: Reagents: 50mM Tris acetate, pH 7.5; 10mM Mg acetate; 10uM D-luciferin (Sigma #L9504); 10uM ATP; 0.01% Tween-20; 0.05% BSA; 10nM P. pyralis luciferase (Sigma #L9506) Control compounds used were two known firefly luciferase inhibitors (3-(5-(3-chlorophenyl)-1,2,4-oxadiazol-3-yl)benzoic acid and 5-(2-fluorophenyl)-3-phenyl-1,2,4-oxadiazole), and DMSO. Three microliters containing firefly luciferase substrates in buffer (final concentrations: 50mM Tris acetate, pH 7.5, 10mM Mg acetate, 0.01% Tween-20, 0.05% BSA, 10uM D-luciferin, and 10uM ATP) are dispensed into each well of a Greiner white, solid-bottom 1536-well format plate using a flying reagent dispenser (FRD). These assay plates were then treated with 23nL of compound or DMSO using a Kalypsys pin tool, which allows for delivery of a 12-point intraplate titration of each compound to the assay plate (quantitative HTS), with a final compound concentrations ranging from approximately ~60uM to 0.3nM. One microliter of firefly luciferase in 500mM Tris-acetate buffer was then delivered by FRD to each well for a final enzyme concentration of 10nM. Luciferase activity was then measured using a ViewLux CCD imager (PerkinElmer), with an average exposure time of 2-30 seconds (2X binning, medium/high gain).

Sequence of Luciferin 4-monooxygenase (Photinus pyralis) (P08659 whole entry, looked up): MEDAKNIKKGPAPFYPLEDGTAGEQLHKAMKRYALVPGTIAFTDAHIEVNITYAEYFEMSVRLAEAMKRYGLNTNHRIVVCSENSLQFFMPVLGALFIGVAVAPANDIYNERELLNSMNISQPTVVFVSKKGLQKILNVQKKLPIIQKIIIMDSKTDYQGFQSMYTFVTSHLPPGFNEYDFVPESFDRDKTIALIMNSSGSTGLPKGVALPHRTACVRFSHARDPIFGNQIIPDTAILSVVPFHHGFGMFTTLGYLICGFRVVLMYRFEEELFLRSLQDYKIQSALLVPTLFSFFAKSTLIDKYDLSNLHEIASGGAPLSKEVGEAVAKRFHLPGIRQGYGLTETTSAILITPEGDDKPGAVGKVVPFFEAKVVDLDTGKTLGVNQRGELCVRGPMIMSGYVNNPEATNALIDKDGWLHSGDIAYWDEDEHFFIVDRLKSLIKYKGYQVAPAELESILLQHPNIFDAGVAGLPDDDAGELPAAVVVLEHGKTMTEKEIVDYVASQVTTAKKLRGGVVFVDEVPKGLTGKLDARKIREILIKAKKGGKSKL

Row | SMILES | Potency | activity change, negative = inhibition
1 | O=C(Cc1ccccc1)Nc1ccc(C(=O)Nc2ccccc2C(=O)O)cc1 | 20.6 µM (active) | 
2 | CCOc1c(Cl)cc(C(=O)Nc2ccccc2C(=O)O)cc1Cl | 18.3 µM (active) | 
3 | Oc1ccc(-c2nc3ccccc3s2)c(O)c1 | 6.51 µM (active) | 
4 | Cc1ccc(C(=O)Nc2ccc(C(=O)O)cc2)cc1S(=O)(=O)NCc1ccccc1 |  | 3.69%
5 | O=S(=O)(c1ccc(-c2nc3ccccc3s2)cc1)N1CCCC1 |  | -0.117%
6 | O=C(Nc1ccccc1C(=O)O)c1cccc(S(=O)(=O)N2CCCC2)c1 | 13 µM (active) | 
7 | Nc1ccc(-c2nc3ccc(N)cc3s2)cc1 | 0.326 µM (active) | 
8 | O=C(Nc1cccc(-c2nc3ccccc3s2)c1)C1=COCCO1 | 18.3 µM (active) | 
9 | COc1cc(OC)cc(-c2nc3ccccc3s2)c1 | 6.51 µM (active) | 
10 | CC(C)c1ccc(C(=O)Nc2ccc(-c3nc4ccccc4s3)c(Cl)c2)cc1 |  | -34.9%
11 | O=C(Nc1ccccc1C(=O)O)c1cccc(NC(=O)c2ccco2)c1 | 18.3 µM (active) | 
12 | CC(=O)Oc1ccc(C(=O)Nc2ccccc2C(=O)Nc2cccc(C(=O)O)c2)cc1 | 6.51 µM (active) | 
13 | COc1ccc2nc(NC(=O)c3cccc(S(=O)(=O)N4CCOCC4)c3)sc2c1 | 20.6 µM (active) | 
14 | Cc1c(C)c2ccc(OCC(=O)Nc3ccccn3)c(C)c2oc1=O | 0.0116 µM (active) | 
15 | COc1ccc(C(=O)Nc2nc3ccc(OC)cc3s2)cc1 | 1.83 µM (active) | 
16 | Cc1ccc(C(=O)Nc2cccc(C(=O)O)c2)cc1S(=O)(=O)N1CCCCC1 | 0.0651 µM (active) | 
17 | CCn1c(C)nc2cc(-c3nc4n(n3)Cc3ccccc3-4)ccc21 | 0.0231 µM (active) | 
18 | c1ccc2sc(-c3ccc4c(c3)OCO4)nc2c1 | 0.326 µM (active) | 
19 | Nc1ccc(C(=O)Nc2ccccc2C(=O)O)cc1 | 7.3 µM (active) | 
20 | Cc1cccc(C(=O)Nc2ccccc2C(=O)Nc2ccc(C(=O)O)cc2)c1 | 11.6 µM (active) | 

Row | SMILES | Potency | activity change, negative = inhibition
21 | COc1ccc2nc(NC(=O)CCc3nc(-c4ccccc4F)no3)sc2c1 |  | -0.429%
22 | O=C(O)c1cccc(NC(=O)c2cccc(S(=O)(=O)N3CCc4ccccc4C3)c2)c1 | 36.6 µM (active) | 
23 | Cc1ccc(C(=O)O/N=C(\N)c2ccccn2)cc1 | 0.0291 µM (active) | 
24 | COc1ccc(CC(=O)Nc2cccc(C(=O)Nc3ccccc3C(=O)O)c2)cc1OC | 41.1 µM (active) | 
25 | Cc1ccc(S(=O)(=O)N2CCN(C(=O)c3ccccc3-c3nc4ccccc4s3)CC2)c(C)c1 |  | -4.09%
26 | O=C(O)c1ccc(NC(=O)c2ccccc2NC(=O)c2cccc(Br)c2)cc1 | 14.6 µM (active) | 
27 | O=C(Nc1ccccc1-c1nc2ccccc2s1)c1ccc(Br)o1 |  | -1.3%
28 | COc1ccc2nc(NC(=O)c3ccc4ncsc4c3)sc2c1 | 1.63 µM (active) | 
29 | Cc1c(NC(=O)c2cc(-n3cnnc3)ccc2Cl)cccc1-c1nc2ccccc2s1 | 0.58 µM (active) | 
30 | COc1ccc(C(=O)Nc2ccccc2-c2nc3ccccc3s2)c(OC)c1 |  | -3.66%
31 | COc1ccc(-c2nc3ccccc3s2)cc1O | 0.146 µM (active) | 
32 | O=C(O)c1cccc(NC(=O)c2ccc(S(=O)(=O)c3ccccc3)cc2)c1 | 5.8 µM (active) | 
33 | Nc1ccc2nc(-c3ccc(O)cc3)sc2c1 | 0.41 µM (active) | 
34 | CCOc1ccc2nc(NC(=O)c3cccnc3)sc2c1 | 2.91 µM (active) | 
35 | O=C(Nc1ccccc1C(=O)O)c1cc(S(=O)(=O)NCc2ccccc2)ccc1Cl |  | -4.34%
36 | COc1ccc(C(=O)Nc2ccccc2C(=O)Nc2ccccc2C(=O)O)cc1 | 0.58 µM (active) | 
37 | COc1cc(C(=O)Nc2cc(C)c(O)c(-c3nc4ccccc4s3)c2)cc(OC)c1OC |  | -10.3%
38 | O=C(Nc1cccc(-c2nc3ccccc3s2)c1)c1cc(-n2cnnc2)ccc1Cl | 11.6 µM (active) | 
39 | O=C(O)c1ccc(NC(=O)c2cccc(C(=O)Nc3ccc(C(=O)O)cc3)c2)cc1 |  | -8.45%
40 | CN(C)c1cccc(C(=O)Nc2ccc(-c3nc4ccccc4s3)cc2)c1 | 2.91 µM (active) | 
